HP1b binding inh: HP1-beta chromodomain-methylated histone interaction inhibition. AID 540317. AlphaScreen HP1-beta / biotin-H3K9me3 peptide binding. Potency, µM (doses to about 114 µM), for inactives: at the highest dose activity change, negative = inhibition, most hits filed as inhibitors. actives 0.56% (n = 390,000); further: potency means the concentration at half of the fitted maximal effect; nearly all actives have a fitted effect of over 70% in size
Target sequence (P83916 whole entry, looked up): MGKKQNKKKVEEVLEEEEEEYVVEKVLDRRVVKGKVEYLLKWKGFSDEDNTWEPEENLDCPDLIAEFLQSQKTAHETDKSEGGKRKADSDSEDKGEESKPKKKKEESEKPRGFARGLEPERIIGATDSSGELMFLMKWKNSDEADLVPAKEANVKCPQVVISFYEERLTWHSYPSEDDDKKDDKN
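Compound inhibition of the preformed complex between 50 nM HP1-beta and 50 nM biotinylated H3K9me3 peptide was read by AlphaScreen. Buffer was PBS pH 7.4 with 0.01% Tween-20. Incubations ran 30 min at room temperature, with 10 ug/mL donor/acceptor beads.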
JMJD2A Tudor inh: blocks the human JMJD2A Tudor domain; O75164; AlphaScreen JMJD2A-Tudor / H3K4me3 peptide binding; Potency, µM (top dose mostly 114 µM), without a hit: at the highest dose activity change, negative = inhibition, usual class: inhibitors; actives 4.4% (n = 390,000); further: potency means the concentration at half of the fitted maximal effect; on the % scale 0 is the no-effect control and ±100 the full control effect; nearly all actives have a fitted effect of over 50% in size
CtBP-E1A blk: blocks the CtBP interaction with E1A; AlphaScreen GST-E1A/His-CtBP binding, 1536-well; hits give low values; activity change, % (no concentration beside the values); actives 0.49% (n = 340,000); AID 651724; in the data active means activity change below about -65%; inconclusive means mostly about -30% to -63%; further: on the % scale 0 is the no-effect control and ±100 the full control effect
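In 5 uL wells, 23 nL compound meets equimolar GST-E1A and His-CtBP (5X stock 125 nM each) for 2 h, 37 °C. Beads (5X, 50 ug/mL) then 1 h, 37 °C, dark.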
TDP1 block: inhibitors of human tyrosyl-DNA phosphodiesterase TDP1; Q9NUW8; recombinant TDP1, AlphaScreen DNA substrate cleavage; Potency, µM (highest dose often 130 µM), for inactives: at the top dose activity change, negative = inhibition, actives largely listed as inhibitors; actives 0.28% (n = 350,000); AID 485290; further: potency means the concentration at half of the fitted maximal effect; on the % scale 0 is the no-effect control and ±100 the full control effect; nearly all actives have a fitted effect of over 40% in size
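Compounds were preincubated with Tdp1 (1 nM final) for 15 min at room temperature before substrate (15 nM final) started a 5 min reaction; beads (10 ug/ml final) were then added for 10 min before AlphaScreen detection.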
BAZ2B inh: BAZ2B (human) inhibition. AlphaScreen BAZ2B-H3K14Ac peptide displacement. Potency, µM (series often up to 114 µM), inactives show at the top dose activity change, negative = inhibition, actives largely listed as inhibitors. Q9UIF8. actives 4.4% (n = 360,000); further: potency means the concentration at half of the fitted maximal effect; on the % scale 0 is the no-effect control and ±100 the full control effect; nearly all actives have a fitted effect of over 60% in size
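Protein-peptide AlphaScreen: BAZ2B 50 nM, b-H3K14Ac 50 nM, 1x PBS pH 7.4 + 0.01% Tween-20. Preincubation 30 min RT; cpd 30 min RT (top 110 uM); beads 20 min RT, light-protected.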
Six1-Eya2 inh: blocks human Six1 binding to Eya2 | Q15475+O00167 | AlphaScreen GST-Six1/His-Eya2 binding, biochemical; hits give low values | activity change, % (no concentration beside the values) | actives 0.56% (n = 360,000) | AID 651725; in the data active means activity change below about -65%; inconclusive means mostly about -30% to -63%; further: on the % scale 0 is the no-effect control and ±100 the full control effect
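AlphaScreen luminescence read after one hour at 37 °C in darkness. Pin-transferred compounds met GST-Six1 and His-Eya2 protein (5X stock 250 nM/500 nM) plus glutathione donor and Ni-chelate acceptor beads (5X, 50 ug/mL).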
An asterisk follows results filed as active; ? = inconclusive; . = no result shown; [ ] = another dose, or the depositor's remark. A selection: hits, their analogues and other compounds. The true share with any hit is near 5.3%. Unless noted, the call rests on the fitted dose curve; in most records, active means well fitted inhibition curve with a large enough effect; inconclusive means small, poorly fitted or top-dose-only effect; inactive means no such curve, though single readings can be large or run the other way.

SMILES | HP1b binding inh | JMJD2A Tudor inh | CtBP-E1A blk | TDP1 block | BAZ2B inh | Six1-Eya2 inh
COc1ccc(OC)c(NC2=C(Cl)C(=O)N(Cc3ccccc3)C2=O)c1 | ? | 14µM* | -26 | 11% | 22µM* | ?
CCOc1ccc(-n2c(C)cc(/C=C3/C(=N)N4C(=NC3=O)SN=C4S(C)(=O)=O)c2C)cc1 | 10% | ? | . | 6% | 56µM* | -5
Cc1nc2ncnn2c(N2CCN(C(=O)Cc3cccs3)CC2)c1C | -13% | ? | -4 | -12% | 50µM* | -3
O=C(O)c1ccccc1O[C@@H]1O[C@H](C(=O)O)[C@@H](O)[C@H](O)[C@H]1O | . | . | . | 4% | . | .
COc1ccc(C=C(C#N)C(=O)c2ccccc2)cc1 | . | . | 7 | . | . | 14
Cc1cccc(C(=O)Nc2nnc(-c3ccncc3)o2)c1 | 31% | ? | -25 | 10% | 22µM* | -27
Cn1c(SCC(=O)OCC(=O)c2ccccc2)nnc1-c1cccs1 | 33% | -3% | -1 | 7% | -17% | 1
CCCCNc1c(-c2ccc(OC)c(SC3CCCCC3)c2)nc2ccc(C)cn12 | 21% | ? | -28 | 5% | . | 0
Cc1ccc(S(=O)(=O)OCC(=O)Nc2ccc(C(=O)O)c(O)c2)cc1 | -10% | 20µM* | 4 | . | . | -15
CCNC(=O)C1CCCc2c1[nH]c1ccc(Cl)cc21 (stereo unspecified) | 0% | -15%[57.1 µM] | 15 | -1% | 79µM* | 0
N#Cc1c(-c2ccccc2)cc(-c2ccc3c(c2)OCO3)[nH]c1=O | 27% | -3% | -1 | -7% | -1% | 1
CCCOCC(O)CCc1n[nH]c(=S)n1-c1ccccc1 (stereo unspecified) | 25% | 50µM* | 3 | . | -4% | -5
Cc1cc(=O)[nH]c(N/N=C/c2ccccc2Cl)n1 | 15% | 79µM* | . | . | -2% | -2
CN(Cc1ccccc1)C(=O)COC(=O)c1ccc[nH]c1=O | 23% | 22µM* | -13 | 0% | . | 32
COc1ccccc1C(=O)NN1C(=O)/C(=C/c2cccn2C)SC1=S | . | . | . | . | 8.9µM* | .
CC(=O)c1cccc(NS(=O)(=O)c2cc(-c3onc(C)c3C)ccc2C)c1 | 34% | 0% | . | 8% | 2% | .
Cc1ccc(C)c(Nc2nc3c(S(=O)(=O)c4ccc(Br)cc4)nnn3c3ccsc23)c1 | 4% | 56µM* | . | . | 50µM* | .
CCC1CCCCN1C(=O)Cn1c(=O)n(-c2ccc(Cl)c(Cl)c2)c(=O)c2c(C)c(C(=O)N(C)C)sc21 (stereo unspecified) | 11% | -20% | . | 1% | -12% | .
Cn1cc(S(=O)(=O)N2CCCCC2)cc1C(=O)Nc1ccc(OC(F)(F)F)cc1 | 27%[57 µM] | -5% | . | 5% | 3% | .
COc1ccc(OC)c(C2=Nn3c(nnc3-c3ccccc3OC)SC2)c1 | . | -15% | . | 10% | . | .
Cc1ccc(NC(=O)CSc2[nH]c(=O)ncc2C)cc1 | 23% | -7% | . | 5% | 0% | .
COc1ccc(C=CC(=O)c2cc(O)ccc2O)cc1 | ? | 40µM* | 2 | . | . | -4
Cc1cccc(N(C)C(=O)CSc2nc3ncccc3o2)c1 | 59% | -3% | . | 8% | 6% | .
CC(=O)NC(C)c1cc(Cl)c2ccccc2c1O (stereo unspecified) | 43% | -11% | . | 2% | -4% | .
CCC(C(=O)Nc1ccc(C(C)=O)cc1)n1cnc2nc3c(cc2c1=O)CCCC3 (stereo unspecified) | 29%[57 µM] | 1% | . | 2% | 2% | .
SMILES | HP1b binding inh | JMJD2A Tudor inh | CtBP-E1A blk | TDP1 block | BAZ2B inh | Six1-Eya2 inh
Cc1ccc(O)c(N=CC2=C(O)c3ccccc3C2=O)c1 | -33% | ? | ? | 10% | 40µM* | ?
COc1cc(CN2CCN(c3ncccn3)CC2)cc(OC)c1 | 25% | -11% | . | . | 1% | 6
COc1cc2c(cc1OC)C(COc1ccccc1OC)N(C(=O)c1ccccc1OC)CC2 (stereo unspecified) | 34% | -23% | . | 10% | -20% | .
Cc1ccc(C(C)C)cc1OCC(=O)NCCCn1ccnc1 | 39% | -23% | -5 | 1% | . | -4
COc1cc(NC(=O)c2ccc3c(SCC(=O)O)c4c(nc3c2)CCC4)cc(OC)c1OC | 30% | -17% | -6 | -2% | 89µM* | 2
O=C1/C(=C\c2ccco2)SC(=S)N1C1CCCCC1 | . | . | . | . | 10µM* | .
CSC1=NSC2=NC(=O)/C(=C\c3coc4ccccc4c3=O)C(=N)N12 | 41% | 3% | -2 | -3% | ? | -28
Cc1csc(N/N=C/c2ccc([N+](=O)[O-])cc2)n1 | 29% | -27% | -6 | . | -9% | -12
Cc1nc(SCc2nc3ccc(F)cc3[nH]2)c2oc3ccccc3c2n1 | 25% | ? | . | -4% | . | .
COC(=O)C1=COC(OC2OC(CO)C(O)C(O)C2O)C2C1C=CC2(O)CO (stereo unspecified) | 20µM* | 35µM* | 1 | . | 28µM* | -21
CC1=C([N+](=O)[O-])C(c2cccc(Br)c2)C2=C(N1)c1ccccc1C2=O (stereo unspecified) | ? | 16µM* | -5 | 12% | 14µM* | -20
CC(=O)Nc1cccc(NC(=O)Cn2cnc3c2c(=O)n(C)c(=O)n3C)c1 | 13% | -18% | . | 3%[12.3 µM] | -3% | .
CC(Oc1ccc(F)cc1)C(=O)NCC1(N(C)C)CCCCC1 (stereo unspecified) | 23% | -12% | . | -6% | -7% | .
S=c1[nH]nc(-c2ccncc2)n1/N=C/c1cn(-c2ccccc2)nc1-c1ccc(Cl)cc1 | 12% | -35% | 0 | . | -4% | 18
CCOCCn1ccc2c(OCC(=O)Nc3ccc(OC(F)(F)F)cc3)cccc2c1=O | 21% | -1% | . | -3% | -6% | .
O=CN/N=C/c1c(O)ccc2ccccc12 | 54% | -6% | . | 6% | -1% | -91*
Cc1onc(-c2ccccc2Cl)c1C(=O)Oc1cc(N)n(S(=O)(=O)c2ccc(F)cc2)n1 | 18% | -13% | ? | 5% | -2% | -81*
CN(Cc1ccccc1)C(=O)Cn1c(=O)c2cccn2c2ccc(F)cc21 | 30% | -20% | . | 0% | 3% | .
O=C(CSc1nccn1Cc1ccccc1)Nc1nc2ccccc2s1 | -5%[57 µM] | 50µM* | . | 14% | ? | .
CC(=O)OC1C2CCC1C([N+]1(C)CCCCC1)CC2 (stereo unspecified) | 71µM* | 25µM* | -18 | 6% | -26% | 1
CCCn1c(C)nc2c(NCCCN3CCCCC3C)nc(C)nc21 (stereo unspecified) | . | . | . | 0% | . | .
COc1ccc(-c2n[nH]c(=S)n2C2CCCCC2)cc1 | 17% | 7.1µM* | -2 | 0% | -7% | -2

High-throughput results (PubChem)
